Laboratory results as given in PubChem BioAssay (EPA / NIEHS).
Results filed as inconclusive are left out. The source made the active and inactive calls. How the source made its calls, unless noted: active means hit-call score of the fitted dose curve at least 0.9, where 1 is the maximum; inactive means score below 0.9.

Test system: SRY-box transcription factor 2 (SOX2) Protein Expression, Deisenroth Lab, SOX2 (gene 6657)
Experiment: CCTE_Deisenroth_DEVTOX-GLR_Endo_SOX2: CCTE's DevTox GLR-Endo Assay Evaluation of SRY-box transcription factor 2 (SOX2) Protein Expression, Deisenroth Lab (AID 2284412; active means hit-call score of the fitted dose curve at least 0.9, where 1 is the maximum)
In short: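 Endpoint is percent SOX2-positive cells (SOX2+ count/total cells) minus 0.2% DMSO control, from high-content imaging of fixed, nuclear-stained RUES2-GLR cells. Dosing twice at 24 h intervals over 48 h differentiation, 1 nM–200 uM in 10 points.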
With `CC(=O)Oc1ccccc1C(=O)O` the outcome was “inactive”.
In the case of `COc1cccc2c1C(=O)c1c(O)c3c(c(O)c1C2=O)C[C@@](O)(C(=O)CO)C[C@@H]3O[C@H]1C[C@H](N)[C@H](O)[C@H](C)O1`, the AC50 is reported as 2.25 µM (active).
For `O=c1[nH]cc(F)c(=O)[nH]1`, the AC50 was 34.3 µM (active).
For `COc1ccc2c(c1)c(CC(=O)O)c(C)n2C(=O)c1ccc(Cl)cc1`, the AC50 was 6.34 µM (active).

Test system: SRY-box transcription factor 17 (SOX17) Protein Expression, Deisenroth Lab, SOX17 (gene 64321)
Experiment: CCTE_Deisenroth_DEVTOX-GLR_Endo_SOX17: CCTE's DevTox GLR-Endo Assay Evaluation of SRY-box transcription factor 17 (SOX17) Protein Expression, Deisenroth Lab (AID 2284413)
In short: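 RUES2-GLR human pluripotent cells were seeded 24 h, then differentiated toward endoderm for 48 h with two chemical exposures 24 h apart (10-point series, 1 nM - 200 uM). Nuclei-stained fixed cells were imaged; endpoint is percent change in SOX17+ cells versus 0.2% DMSO.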
With `CC(=O)Oc1ccccc1C(=O)O` the outcome was “inactive”.
With `CC1=C(/C=C/C(C)=C/C=C/C(C)=C/CO)C(C)(C)CCC1` the AC50 was 33.6 µM (active).
For `COc1cccc2c1C(=O)c1c(O)c3c(c(O)c1C2=O)C[C@@](O)(C(=O)CO)C[C@@H]3O[C@H]1C[C@H](N)[C@H](O)[C@H](C)O1`, the AC50 was 5.85 µM (active).
For `CCCc1cc(=O)[nH]c(=S)[nH]1`, the outcome was “inactive”.
With `O=c1[nH]cc(F)c(=O)[nH]1` the AC50 was 9.06 µM (active).
For `COc1ccc2c(c1)c(CC(=O)O)c(C)n2C(=O)c1ccc(Cl)cc1`, the AC50 was 16 µM (active).

Test system: Brachyury (BRA) Protein Expression, TBXT (gene 6862)
Experiment: CCTE_Deisenroth_DEVTOX-GLR_Endo_BRA: CCTE's DevTox GLR-Endo Assay Evaluation of Brachyury (BRA) Protein Expression, Deisenroth Lab (AID 2284417)
In short: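 RUES2-GLR pluripotent cells differentiated 48 h with two chemical exposures 24 h apart, 10-point range 1 nM - 200 uM. Percentage of BRA+ cells per total count by high-content imaging, minus 0.2% DMSO control.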
For `CC(=O)Oc1ccccc1C(=O)O`, the outcome was “inactive”.
With `CC1=C(/C=C/C(C)=C/C=C/C(C)=C/CO)C(C)(C)CCC1` the AC50 was 66 µM (active).
For `COc1cccc2c1C(=O)c1c(O)c3c(c(O)c1C2=O)C[C@@](O)(C(=O)CO)C[C@@H]3O[C@H]1C[C@H](N)[C@H](O)[C@H](C)O1`, the AC50 was 0.0902 µM (active).
In the case of `CCCc1cc(=O)[nH]c(=S)[nH]1`, the outcome is reported as “inactive”.
With `O=c1[nH]cc(F)c(=O)[nH]1` the AC50 was 20.3 µM (active).
In the case of `COc1ccc2c(c1)c(CC(=O)O)c(C)n2C(=O)c1ccc(Cl)cc1`, the AC50 is reported as 12.5 µM (active).

Test system: not listed separately
Experiment: CCTE_Deisenroth_DEVTOX-GLR_Endo_CellCount: Viability Assessment in CCTE's DevTox GLR-Endo Assay, Deisenroth Lab (AID 2284420)
In short: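 Percent change in nuclear-stain cell counts versus 0.2% DMSO, from high-content imaging over 5 fields per well. Over a 48 h endoderm differentiation, RUES2-GLR cells received two doses 24 h apart across a 1 nM–200 uM series, with n=4.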
With `CC(=O)Oc1ccccc1C(=O)O` the outcome was “inactive”.
For `CC1=C(/C=C/C(C)=C/C=C/C(C)=C/CO)C(C)(C)CCC1`, the AC50 was 34.7 µM (active).
With `COc1cccc2c1C(=O)c1c(O)c3c(c(O)c1C2=O)C[C@@](O)(C(=O)CO)C[C@@H]3O[C@H]1C[C@H](N)[C@H](O)[C@H](C)O1` the AC50 was 0.00878 µM (active).
For `CCCc1cc(=O)[nH]c(=S)[nH]1`, the outcome was “inactive”.
For `O=c1[nH]cc(F)c(=O)[nH]1`, the AC50 was 5.89 µM (active).
With `COc1ccc2c(c1)c(CC(=O)O)c(C)n2C(=O)c1ccc(Cl)cc1` the AC50 was 10.1 µM (active).

Test system: SRY-box transcription factor 17 (SOX17) Protein Expression, Deisenroth Lab, SOX17 (gene 64321)
Experiment: CCTE_Deisenroth_DEVTOX-GLR_Pluri_SOX17: CCTE's DevTox GLR-Pluri Assay Evaluation of SRY-box transcription factor 17 (SOX17) Protein Expression, Deisenroth Lab (AID 2284427; active means hit-call score of the fitted dose curve at least 0.9, where 1 is the maximum)
In short: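 The endpoint is SOX17+ cells as a fraction of cell count, corrected for the 0.2% DMSO control and obtained by high-content fluorescence imaging of fixed cells. Cells were RUES2-GLR under a 48-hour endoderm differentiation, dosed twice at 24-hour intervals over 1 nM–200 uM.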
For `CC(=O)Oc1ccccc1C(=O)O`, the outcome was “inactive”.
With `CC1=C(/C=C/C(C)=C/C=C/C(C)=C/CO)C(C)(C)CCC1` the AC50 was 39.3 µM (active).
With `COc1cccc2c1C(=O)c1c(O)c3c(c(O)c1C2=O)C[C@@](O)(C(=O)CO)C[C@@H]3O[C@H]1C[C@H](N)[C@H](O)[C@H](C)O1` the AC50 was 0.27 µM (active).
With `CCCc1cc(=O)[nH]c(=S)[nH]1` the outcome was “inactive”.
With `O=c1[nH]cc(F)c(=O)[nH]1` the AC50 was 7.95 µM (active).
With `COc1ccc2c(c1)c(CC(=O)O)c(C)n2C(=O)c1ccc(Cl)cc1` the AC50 was 2.61 µM (active).

Test system: SRY-box transcription factor 2 (SOX2) Protein Expression, Deisenroth Lab, SOX2 (gene 6657)
Experiment: CCTE_Deisenroth_DEVTOX-GLR_Pluri_SOX2: CCTE's DevTox GLR-Pluri Assay Evaluation of SRY-box transcription factor 2 (SOX2) Protein Expression, Deisenroth Lab (AID 2284428)
In short: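 Percent SOX2+ cells (SOX2+ count per total cells, fluorescent imaging) in RUES2-GLR human pluripotent line, expressed relative to 0.2% DMSO. Compounds dosed twice at 24 h intervals during 48 h, 1 nM - 200 uM, 10 concentrations.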
In the case of `CC(=O)Oc1ccccc1C(=O)O`, the outcome is reported as “inactive”.
For `CC1=C(/C=C/C(C)=C/C=C/C(C)=C/CO)C(C)(C)CCC1`, the AC50 was 19.8 µM (active).
For `COc1cccc2c1C(=O)c1c(O)c3c(c(O)c1C2=O)C[C@@](O)(C(=O)CO)C[C@@H]3O[C@H]1C[C@H](N)[C@H](O)[C@H](C)O1`, the AC50 was 0.0073 µM (active).
With `CCCc1cc(=O)[nH]c(=S)[nH]1` the outcome was “inactive”.
For `O=c1[nH]cc(F)c(=O)[nH]1`, the AC50 was 7.1 µM (active).
For `COc1ccc2c(c1)c(CC(=O)O)c(C)n2C(=O)c1ccc(Cl)cc1`, the AC50 was 6.52 µM (active).

Test system: Brachyury (BRA) Protein Expression, Deisenroth Lab, TBXT (gene 6862)
Experiment: CCTE_Deisenroth_DEVTOX-GLR_Pluri_BRA: CCTE's DevTox GLR-Pluri Assay Evaluation of Brachyury (BRA) Protein Expression, Deisenroth Lab (AID 2284429; active means hit-call score of the fitted dose curve at least 0.9, where 1 is the maximum)
In short: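 Percent BRA+ cells (BRA+ count over total cells) by high-content imaging of fixed RUES2-GLR cultures, corrected by 0.2% DMSO control. Cells received two doses over 48-hour differentiation, 1 nM–200 uM, n=4 experiments.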
For `CC(=O)Oc1ccccc1C(=O)O`, the outcome was “inactive”.
For `CC1=C(/C=C/C(C)=C/C=C/C(C)=C/CO)C(C)(C)CCC1`, the AC50 was 26.8 µM (active).
With `COc1cccc2c1C(=O)c1c(O)c3c(c(O)c1C2=O)C[C@@](O)(C(=O)CO)C[C@@H]3O[C@H]1C[C@H](N)[C@H](O)[C@H](C)O1` the AC50 was 0.00927 µM (active).
With `CCCc1cc(=O)[nH]c(=S)[nH]1` the outcome was “inactive”.
With `O=c1[nH]cc(F)c(=O)[nH]1` the AC50 was 7.54 µM (active).
In the case of `COc1ccc2c(c1)c(CC(=O)O)c(C)n2C(=O)c1ccc(Cl)cc1`, the AC50 is reported as 6.56 µM (active).

Test system: not listed separately
Experiment: CCTE_Deisenroth_DEVTOX-GLR_Pluri_CellCount: Viability Assessment in CCTE's DevTox GLR-Pluri Assay Evaluation of Total Cell Counts, Deisenroth Lab (AID 2284430)
In short: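 Cytotoxicity readout: fluorescent nuclei counts by high-content imaging, expressed as percent change relative to 0.2% DMSO. Human RUES2-GLR pluripotent line differentiated 48 h, dosed twice at 24-h intervals across 1 nM - 200 uM (10 points).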
With `CC(=O)Oc1ccccc1C(=O)O` the outcome was “inactive”.
With `CC1=C(/C=C/C(C)=C/C=C/C(C)=C/CO)C(C)(C)CCC1` the AC50 was 29.4 µM (active).
For `COc1cccc2c1C(=O)c1c(O)c3c(c(O)c1C2=O)C[C@@](O)(C(=O)CO)C[C@@H]3O[C@H]1C[C@H](N)[C@H](O)[C@H](C)O1`, the AC50 was 0.00758 µM (active).
In the case of `CCCc1cc(=O)[nH]c(=S)[nH]1`, the outcome is reported as “inactive”.
In the case of `O=c1[nH]cc(F)c(=O)[nH]1`, the AC50 is reported as 8.12 µM (active).
With `COc1ccc2c(c1)c(CC(=O)O)c(C)n2C(=O)c1ccc(Cl)cc1` the AC50 was 4.99 µM (active).

Test system: TTR (gene 7276)
Experiment: CCTE_GLTED_hTTR_0.125uM: CCTE's human Transthyretin (hTTR) Inhibition Assay, with 0.125uM TTR, Great Lakes Toxicology and Ecology Division (GLTED) Lab (AID 2284431);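 further: hits lower the fluorescence signal relative to DMSO baseline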
In short: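 TTR at 0.125uM incubated 2 h with test chemical; displacement of bound ANSA read by fluorescence (ex 380, em 475). Activity is signal loss versus DMSO baseline.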
For `COc1cc(S(=O)(=O)O)c(C)cc1N=Nc1c(O)ccc2cc(S(=O)(=O)O)ccc12`, the AC50 was 30.8 µM (active).
With `C[C@]12C=CC(=O)C=C1CC[C@@H]1[C@@H]2C(=O)C[C@@]2(C)[C@H]1CC[C@]2(O)C(=O)CO` the outcome was “inactive”.
With `Cc1cccc(C)c1O` the AC50 was 33.4 µM (active).
For `Cc1cc(NC(=O)C(=O)O)cc(C)c1Oc1ccc(O)c2c1CCC2`, the AC50 was 0.344 µM (active).
For `Cc1cccc(Nc2cc(Cl)nc(SCC(=O)O)n2)c1C`, the AC50 was 3.12 µM (active).
For `Cc1ccc(C)c(O)c1C`, the AC50 was 21.9 µM (active).
For `Oc1ccc2ccccc2c1N=Nc1ccccc1`, the AC50 was 1.37 µM (active).
For `C=CCc1ccc(O)c(OC)c1`, the AC50 was 26.1 µM (active).
In the case of `Cc1c(C(=O)O)c(O)cc2c1C(=O)c1c(O)c([C@@H]3O[C@H](CO)[C@@H](O)[C@H](O)[C@H]3O)c(O)c(O)c1C2=O`, the AC50 is reported as 10.1 µM (active).
For `CCCCC(CC)COC(=O)CC(C(=O)OCC(CC)CCCC)S(=O)(=O)O` (stereo not drawn), the AC50 was 1.62 µM (active).
For `CC=Cc1ccc(O)c(OC)c1`, the AC50 was 13.6 µM (active).
With `COc1ccc2c(c1)c(CC(=O)O)c(C)n2C(=O)c1ccc(Cl)cc1` the AC50 was 1.93 µM (active).
